The record followed here is the supplement of paper PMC11172423.

The structures appear in SMILES notation.

One experiment deals with Falciformispora senegalensis CBS197.79. Kind of experiment: growth relative to untreated control; higher = less inhibition, active = 20 or less. The following applies: 25 µM. Summed up:
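Growth was expressed as metabolic activity relative to the untreated growth control, with both corrected using a blank of medium plus dye. Hyphal fragments of M. mycetomatis MM55 or F. senegalensis CBS197.79 were suspended to 68–72% transmission at 660 nm in colourless RPMI 1640 containing L-glutamine and MOPS. In 96-well plates they were exposed to compound at 100 or 25 µM for 7 days at 37 °C, and viability was read with MTS (2 h, 490 nm) or resazurin (600 nm).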
`CC(=O)Nc1ccc(NC(=O)c2cc(-c3ccc(C)cc3O)n[nH]2)cc1`: the growth was 81.7% (inactive).

As for `C[C@H](CS)C(=O)N1CCC[C@H]1C(=O)O`, the growth is 109% (inactive).

As for `CCOc1cc([C@@H](CS(C)(=O)=O)N2C(=O)c3cccc(NC(C)=O)c3C2=O)ccc1OC`, the growth is 99.4% (inactive).

On to `CCNCc1cc(Nc2ccnc3cc(Cl)ccc23)ccc1O`, for which the growth was 48.5% (inactive).

Turning to `CC(C)C[C@H](NC(=O)[C@@H](NC(=O)c1cccc(-c2ccccc2)n1)[C@@H](C)O)B(O)O`, the growth was 102% (inactive).

On to `Cn1nc(-c2cccc(CNC3CCc4ccc(O)cc43)c2)c2cnc(NC3CCCC3)nc21` (configuration not stated), for which the growth is 18% (active).

For the compound `FC(F)(F)c1ccnc(Nc2cn3cc(-c4ccc(N5CCOCC5)nc4)ccc3n2)n1`, the growth is 91.1% (inactive).

With `Cc1nn(C2CCS(=O)(=O)C2)c(C)c1C1Nc2ccccc2C(=O)N1Cc1ccc2c(c1)OCO2` (configuration not stated), the growth was 84.3% (inactive).

For `O=C(Nc1ccc(Cl)c(C(F)(F)F)c1)Nc1ccc(Cl)c(C(F)(F)F)c1`, the growth is 99.4% (inactive).

For the compound `O=C(NCCN1CCCC1)c1ccc(Nc2nccc(-c3ccc(Cl)cc3)n2)cc1`, the growth was 83.6% (inactive).

For the compound `CN(C)CCOc1ccc(/C(=C(/CCCl)c2ccccc2)c2ccccc2)cc1`, the growth is 0% (active).

As for `Fc1cccc(-c2ccc3c(c2)CC(NCc2c[nH]c4cnccc24)C3)c1` (configuration not stated), the growth is 6.11% (active).

As for `CC(=O)c1nn(-c2c(Cl)cc(C(F)(F)F)cc2Cl)c(N)c1S(C)=O` (configuration not stated), the growth was 94.6% (inactive).

Take `Cc1nc(NCc2ccc(F)cc2)nc(NCC(C)(C)C)c1C`: the growth was 15.9% (active).

For the compound `CN(C)CCn1cnc2sc3c(c2c1=O)CCC(NCc1cccc(Cl)c1)C3` (configuration not stated), the growth is 94.3% (inactive).

Regarding `CC(C)Nc1cccnc1N1CCN(C(=O)c2cc3cc(NS(C)(=O)=O)ccc3[nH]2)CC1`, the growth was 101% (inactive).

Turning to `Nc1nc(Nc2ccc3c(c2)CC[C@@H](N2CCCC2)CC3)nn1-c1cc2c(nn1)-c1ccccc1CCC2`, the growth is -3.21% (active).

For the compound `NC1CCc2nc(-c3cccnc3)nc(Nc3ccc(C(F)(F)F)cc3)c2C1` (configuration not stated), the growth was 102% (inactive).

`Cc1cc2ncc(C(=O)NCC(C)(C)NCC(=O)N3CCC[C@H]3C#N)cn2n1`: the growth was 105% (inactive).

On to `Cc1onc(-c2ccccc2)c1-c1ccc(S(N)(=O)=O)cc1`, for which the growth was 97% (inactive).

With `N#Cc1ccc(C/C(=N/NC(=O)Nc2ccc(OC(F)(F)F)cc2)c2cccc(C(F)(F)F)c2)cc1`, the growth was 97% (inactive).

On to `Cc1cnc2nc(NC3COc4ccc(F)cc43)nc(NC3CCC4(CCCC4)CC3)c2c1` (configuration not stated), for which the growth is 85.8% (inactive).

As to `CC(=O)N1CCN(c2ccc(OC[C@H]3CO[C@](Cn4ccnc4)(c4ccc(Cl)cc4Cl)O3)cc2)CC1`, the growth is 31.6% (inactive).

For `Cc1cccc(Nc2nccc(-c3cccc(C#N)c3)n2)c1`, the growth is 80.6% (inactive).

For the compound `CC(C)Oc1ccc(-c2nc(-c3cccc4c3CC[C@@H]4NCCO)no2)cc1C#N`, the growth is 9.29% (active).

In the case of `CC(C)Oc1cccc(-c2ccc3nc(Nc4ncccc4N(C)C)cn3c2)n1`, the growth is 88.2% (inactive).

Consider `CC[C@H](C)[C@H]1O[C@]2(CC[C@@H]1C)C[C@@H]1C[C@@H](C/C=C(\C)[C@@H](O[C@H]3C[C@H](OC)[C@@H](O[C@H]4C[C@H](OC)[C@@H](O)[C@H](C)O4)[C@H](C)O3)[C@@H](C)/C=C/C=C3\CO[C@@H]4[C@H](O)C(C)=C[C@@H](C(=O)O1)[C@]34O)O2`, for which the growth was 90.2% (inactive).

As for `CCOc1ccc(Cc2nccc3cc(OCC)c(OCC)cc23)cc1OCC`, the growth was 108% (inactive).

Regarding `COc1ccc(-c2ccc3c(-c4ccc(F)cc4)cnc(N)c3c2)cn1`, the growth was 94.3% (inactive).

For `Cc1nn(C)c(Oc2ccccc2)c1C=NOCc1ccc(C(=O)OC(C)(C)C)cc1`, the growth is 95% (inactive).

Turning to `Cc1cc(Nc2cc(N)ncn2)c(=O)n2c1C(=O)NC21CCCCC1`, the growth was 111% (inactive).

On to `O=C1NCN(c2ccccc2)C12CCN(CCCC(c1ccc(F)cc1)c1ccc(F)cc1)CC2`, for which the growth is 3.66% (active).

Take `FC(F)(F)CNc1ncc2nc(Nc3cc(Cl)cc(Cl)c3)n(C3CCNCC3)c2n1`: the growth is 104% (inactive).

Consider `CCN(CC)C(=O)/C(C#N)=C/c1cc(O)c(O)c([N+](=O)[O-])c1`, for which the growth was 99% (inactive).

For `O=C(Nc1cnc2ccccc2c1)c1ccccc1C(=O)c1ccc(F)cc1`, the growth is 88.2% (inactive).

In the case of `O=C(Nc1cccc(-c2n[nH]c3ccc(-c4n[nH]c(C5CCCN5)n4)cc23)c1)C1CC1` (configuration not stated), the growth was 102% (inactive).

Staying with this experiment, now noted: 100 µM.
For `CC(=O)Nc1ccc(NC(=O)c2cc(-c3ccc(C)cc3O)n[nH]2)cc1`, the growth was 82.2% (inactive).

Turning to `C[C@H](CS)C(=O)N1CCC[C@H]1C(=O)O`, the growth is 91.7% (inactive).

With `CCOc1cc([C@@H](CS(C)(=O)=O)N2C(=O)c3cccc(NC(C)=O)c3C2=O)ccc1OC`, the growth was 99.6% (inactive).

In the case of `CCNCc1cc(Nc2ccnc3cc(Cl)ccc23)ccc1O`, the growth was 16.4% (active).

On to `CC(C)C[C@H](NC(=O)[C@@H](NC(=O)c1cccc(-c2ccccc2)n1)[C@@H](C)O)B(O)O`, for which the growth was 99% (inactive).

Take `Cn1nc(-c2cccc(CNC3CCc4ccc(O)cc43)c2)c2cnc(NC3CCCC3)nc21` (configuration not stated): the growth is 21.3% (inactive).

`FC(F)(F)c1ccnc(Nc2cn3cc(-c4ccc(N5CCOCC5)nc4)ccc3n2)n1`: the growth is 92.1% (inactive).

Regarding `Cc1nn(C2CCS(=O)(=O)C2)c(C)c1C1Nc2ccccc2C(=O)N1Cc1ccc2c(c1)OCO2` (configuration not stated), the growth is 93.6% (inactive).

On to `O=C(Nc1ccc(Cl)c(C(F)(F)F)c1)Nc1ccc(Cl)c(C(F)(F)F)c1`, for which the growth is 88.1% (inactive).

Turning to `O=C(NCCN1CCCC1)c1ccc(Nc2nccc(-c3ccc(Cl)cc3)n2)cc1`, the growth was 7.34% (active).

Regarding `CN(C)CCOc1ccc(/C(=C(/CCCl)c2ccccc2)c2ccccc2)cc1`, the growth is 0% (active).

With `Fc1cccc(-c2ccc3c(c2)CC(NCc2c[nH]c4cnccc24)C3)c1` (configuration not stated), the growth was 14.3% (active).

In the case of `CC(=O)c1nn(-c2c(Cl)cc(C(F)(F)F)cc2Cl)c(N)c1S(C)=O` (configuration not stated), the growth is 83.2% (inactive).

For the compound `Cc1nc(NCc2ccc(F)cc2)nc(NCC(C)(C)C)c1C`, the growth was 17.8% (active).

As to `CN(C)CCn1cnc2sc3c(c2c1=O)CCC(NCc1cccc(Cl)c1)C3` (configuration not stated), the growth was 21% (inactive).

On to `CC(C)Nc1cccnc1N1CCN(C(=O)c2cc3cc(NS(C)(=O)=O)ccc3[nH]2)CC1`, for which the growth is 96.5% (inactive).

Take `Nc1nc(Nc2ccc3c(c2)CC[C@@H](N2CCCC2)CC3)nn1-c1cc2c(nn1)-c1ccccc1CCC2`: the growth is 5.2% (active).

For `NC1CCc2nc(-c3cccnc3)nc(Nc3ccc(C(F)(F)F)cc3)c2C1` (configuration not stated), the growth was 13.8% (active).

Regarding `Cc1cc2ncc(C(=O)NCC(C)(C)NCC(=O)N3CCC[C@H]3C#N)cn2n1`, the growth is 102% (inactive).

For `Cc1onc(-c2ccccc2)c1-c1ccc(S(N)(=O)=O)cc1`, the growth was 105% (inactive).

As to `N#Cc1ccc(C/C(=N/NC(=O)Nc2ccc(OC(F)(F)F)cc2)c2cccc(C(F)(F)F)c2)cc1`, the growth is 96.1% (inactive).

For `Cc1cnc2nc(NC3COc4ccc(F)cc43)nc(NC3CCC4(CCCC4)CC3)c2c1` (configuration not stated), the growth is 95% (inactive).

Turning to `CC(=O)N1CCN(c2ccc(OC[C@H]3CO[C@](Cn4ccnc4)(c4ccc(Cl)cc4Cl)O3)cc2)CC1`, the growth is 12.3% (active).

Turning to `Cc1cccc(Nc2nccc(-c3cccc(C#N)c3)n2)c1`, the growth is 89.8% (inactive).

With `CC(C)Oc1ccc(-c2nc(-c3cccc4c3CC[C@@H]4NCCO)no2)cc1C#N`, the growth is 6.46% (active).

In the case of `CC(C)Oc1cccc(-c2ccc3nc(Nc4ncccc4N(C)C)cn3c2)n1`, the growth was 93.4% (inactive).

As to `CC[C@H](C)[C@H]1O[C@]2(CC[C@@H]1C)C[C@@H]1C[C@@H](C/C=C(\C)[C@@H](O[C@H]3C[C@H](OC)[C@@H](O[C@H]4C[C@H](OC)[C@@H](O)[C@H](C)O4)[C@H](C)O3)[C@@H](C)/C=C/C=C3\CO[C@@H]4[C@H](O)C(C)=C[C@@H](C(=O)O1)[C@]34O)O2`, the growth was 91.2% (inactive).

On to `CCOc1ccc(Cc2nccc3cc(OCC)c(OCC)cc23)cc1OCC`, for which the growth is 105% (inactive).

For `COc1ccc(-c2ccc3c(-c4ccc(F)cc4)cnc(N)c3c2)cn1`, the growth was 75.2% (inactive).

Turning to `Cc1nn(C)c(Oc2ccccc2)c1C=NOCc1ccc(C(=O)OC(C)(C)C)cc1`, the growth is 89% (inactive).

Turning to `Cc1cc(Nc2cc(N)ncn2)c(=O)n2c1C(=O)NC21CCCCC1`, the growth was 107% (inactive).

For `O=C1NCN(c2ccccc2)C12CCN(CCCC(c1ccc(F)cc1)c1ccc(F)cc1)CC2`, the growth was 14.7% (active).

Consider `FC(F)(F)CNc1ncc2nc(Nc3cc(Cl)cc(Cl)c3)n(C3CCNCC3)c2n1`, for which the growth was 107% (inactive).

With `CCN(CC)C(=O)/C(C#N)=C/c1cc(O)c(O)c([N+](=O)[O-])c1`, the growth is 99.4% (inactive).

Consider `O=C(Nc1cnc2ccccc2c1)c1ccccc1C(=O)c1ccc(F)cc1`, for which the growth is 95.5% (inactive).

For the compound `O=C(Nc1cccc(-c2n[nH]c3ccc(-c4n[nH]c(C5CCCN5)n4)cc23)c1)C1CC1` (configuration not stated), the growth was 95% (inactive).
